Screening data from PubChem.
KDM4E inh = JMJD2E (human) inhibition; Potency, µM (doses to about 57.1 µM), actives largely listed as inhibitors; 230,000 tested, 1.6% active; JMJD2E catalytic domain, FDH-coupled NADH fluorescence (FDH is formaldehyde dehydrogenase); note: nearly all actives have a fitted effect of over 50% in size
Target sequence (B2RXH2 1-337 limits assumed): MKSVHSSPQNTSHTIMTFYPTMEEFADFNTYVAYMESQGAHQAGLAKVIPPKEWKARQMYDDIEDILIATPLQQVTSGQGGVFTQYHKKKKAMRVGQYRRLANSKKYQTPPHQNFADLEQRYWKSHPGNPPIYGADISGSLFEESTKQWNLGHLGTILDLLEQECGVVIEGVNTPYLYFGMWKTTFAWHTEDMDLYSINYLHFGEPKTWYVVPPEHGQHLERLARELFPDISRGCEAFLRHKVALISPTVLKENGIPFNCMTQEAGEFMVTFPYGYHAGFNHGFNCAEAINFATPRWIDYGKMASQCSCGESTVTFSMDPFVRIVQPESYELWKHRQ
FBPA coupling cs = counter-screen for Giardia aldolase inhibitors: coupling enzyme system; 290,000 tested, 0.67% active; AID 2472; activity change, negative = inhibition, % at 58.2 µM, hits read low; coupling enzyme system counterscreen, AmpLite Red fluorescence; in the data active = activity change below about -30%
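Final compound at 57.5 uM, incubated 10 min at RT with coupling enzyme reagent (glyceraldehyde-3-phosphate), then 20 min with substrate and AmpLite Red detection. Fluorescence read at 525/598 nm; tests interference with the coupling assay, not aldolase inhibition.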
TexasRed fluor = Texas Red fluorescence interference in TRb-SRC2 counter-screen; AID 1479; TRb/SRC2 Texas Red total fluorescence interference; Potency, µM (top dose mostly 106 µM); 280,000 tested, 0.29% active; active = well fitted curve in either direction with a large enough effect; inconclusive = small, poorly fitted or top-dose-only effect
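Flags fluorescent or light-absorbing compounds by total fluorescence, S + 2P, at 555 nm excitation and 632 nm emission. Mixture: 20 nM Texas Red SRC2 peptide, 0.6 uM human TRb LBD, 1 uM T3, 5% DMSO; compound exposure 5 h at ambient temperature.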
TRb-SRC2 inh = TRbeta-SRC2 interaction inhibition | 280,000 tested, 0.065% active | Potency, µM (doses to about 106 µM), actives largely listed as inhibitors | TRbeta-SRC2 peptide binding, fluorescence polarization; receptor liganded with 1 µM T3 | P10828; note: nearly all actives have a fitted effect of over 50% in size
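Each compound concentration gave % activity, normalized to unbound and bound Texas Red SRC2 controls, from polarization read after 5 hr ambient incubation with T3-loaded human TRb LBD.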
HTT cytoprotect = Huntington cell model cytoprotection by ATP luminescence | 230,000 tested, 0.14% active | AID 1471 | Potency, µM (series often up to 56.4 µM), usual class: activators | PC12 HTT-Q103 induced, cytoprotection, ATP luminescence, 40 h; note: nearly all actives have a fitted effect of over 45% in size
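ATP quantification (ATPlite) reports survival of PC12 cells in which tebufenozide, 100 nM final, switches on Htt exon 1 with 103 glutamines linked to GFP; compounds are titrated.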
HTT aggregate = mutant huntingtin aggregation inhibition; PC12 HttQ103-GFP aggregates, Acumen cytometry, 40 h; Potency, µM (highest dose often 46.1 µM), actives largely listed as inhibitors; 220,000 tested, 1.1% active; AID 1688; note: nearly all actives have a fitted effect of over 60% in size
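Compounds (qHTS titration) were added to PC12 cells expressing an ecdysone-driven HTT exon 1 Q103–GFP fusion after induction with 100 nM tebufenozide. Aggregate formation was measured as GFP objects in cell lysates.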
Each line names hits and unclear results; the compound was inactive in the other large screens; [ ] = remark or other dose. An excerpt weighted towards active compounds, which were near 2% of everything screened. Unless noted, calls come from the whole dose curve; as a rule, active = well fitted curve in the direction sought with a large enough effect; inconclusive = small, poorly fitted or top-dose-only effect, or another doubt; inactive = no such curve, though single readings can be large; an effect the other way counts as inactive or inconclusive.

O=C(Cn1c(=O)nc(-c2ccccc2)c2cc(Cl)ccc21)NCCc1ccccc1	none (no result: KDM4E inh, FBPA coupling cs, HTT cytoprotect, HTT aggregate)
COc1ccccc1-c1nc2c(c(SCC(=O)Nc3ccccc3F)n1)Cc1c(CO)cnc(C)c1O2	none (no result: KDM4E inh, FBPA coupling cs, HTT cytoprotect, HTT aggregate)
Cc1ccc(-n2c(Cl)c(Cl)nc(Cl)c2=O)cc1	HTT aggregate 4.5µM (no result: HTT cytoprotect)
CCCCCCN(C(=O)CCCCCN1C(=O)NC(c2ccc(-c3ccccc3)cc2)C(C(=O)OCc2ccccc2)=C1C)C(C(=O)NCCCC)c1ccccc1 (centres undefined)	HTT aggregate inconclusive
Oc1ccc([C@@H]2CNCCc3c2cc(O)c(O)c3Cl)cc1	KDM4E inh 11µM (no result: HTT aggregate)
Cn1nc(CC(=O)Nc2ccc3c(c2)OCCO3)c2ccccc2c1=O	HTT aggregate inconclusive
CCn1c(=O)c(C(=O)Nc2ccsc2C(=O)OC)c(O)c2ccccc21	TexasRed fluor inconclusive, HTT cytoprotect inconclusive, HTT aggregate 7.1µM
CCn1c(C)[n+](CCOC(C)=O)c2cc(Cl)c(Cl)cc21	KDM4E inh 16µM
CC(=O)CSc1nc2cc3c(cc2cc1C#N)OCCO3	KDM4E inh inconclusive, FBPA coupling cs -43
O=C(COC(=O)c1cc([N+](=O)[O-])ccc1NCCO)c1ccccc1	KDM4E inh inconclusive, TexasRed fluor 100µM[quencher]
CCc1cccc(C)c1NC(=O)c1ccoc1C	none
CCNc1nc(NCC)nc(N/N=C/c2ccc(O)c(O)c2)n1	KDM4E inh 18µM
Cc1ccc2oc(C(=O)Nc3ccc(S(=O)(=O)N(C)c4ccccc4)cc3)cc(=O)c2c1	TexasRed fluor 100µM[quencher] (no result: KDM4E inh, FBPA coupling cs, HTT cytoprotect, HTT aggregate)
O=C(/C=C\c1ccc(O)c(O)c1)O[C@@H](Cc1ccc(O)c(O)c1)C(=O)O	KDM4E inh 4.5µM (no result: HTT aggregate)
CN(C)c1ccc(P(=O)(OC2CCCCC2)C(O)c2ccncc2)cc1 (centres undefined)	KDM4E inh 22µM
CC[C@H](C)[C@H](NC(=O)[C@H](N)Cc1ccc(O)cc1)C(=O)N[C@@H](CC(N)=O)C(=O)N[C@@H](CC(C)C)C(=O)N[C@H](C(=O)N[C@@H](C(=O)N[C@@H](CCCN=C(N)N)C(=O)N[C@@H](CCC(N)=O)C(=O)N[C@@H](CCCN=C(N)N)C(=O)N[C@H](Cc1ccc(O)cc1)C(N)=O)[C@@H](C)O)[C@@H](C)CC	none (no result: KDM4E inh, HTT cytoprotect, HTT aggregate)
O=C1/C(=C\c2ccco2)SC(=S)N1c1ccccc1	KDM4E inh 20µM, TexasRed fluor inconclusive (no result: HTT cytoprotect)
NCCCC[C@H](N)C(=O)N[C@@H](CCCN=C(N)N)C(=O)N1CCC[C@H]1C(=O)N1CCC[C@H]1C(=O)NCC(=O)N[C@@H](Cc1ccccc1)C(=O)N[C@@H](CO)C(=O)N1CCC[C@H]1C(=O)N[C@@H](Cc1ccccc1)C(=O)O	none (no result: KDM4E inh, HTT cytoprotect, HTT aggregate)
Cn1c(Sc2ccc(Br)cc2)c(C=O)c2ccccc21	HTT aggregate 10µM
Cc1cc(Cl)ccc1OCC(=O)Nc1c(C(=O)c2ccccc2)oc2ccccc12	none (no result: KDM4E inh, FBPA coupling cs, HTT cytoprotect, HTT aggregate)
O=S(=O)(Nc1cccc(-c2ccc(N3CCCCC3)nn2)c1)c1cccs1	none (no result: KDM4E inh, FBPA coupling cs, HTT cytoprotect, HTT aggregate)
C=C[C@]1(C)CC(=O)[C@@]2(O)[C@@]3(C)C(O)CCC(C)(C)C3C(O)C(OC(C)=O)[C@@]2(C)O1 (some centres undefined)	none (no result: HTT aggregate)
CC#CCN1c2ccccc2[C@]23C[C@@H](C(=O)OC)N(S(=O)(=O)c4c(C)noc4C)C2=NC(C(=O)OC)=C(C(=O)OC)[C@H]13	none (no result: HTT aggregate)
O=C(CSc1c2c(nc3ccc(Cl)cc13)CCCC2)N1CCN(C(=O)c2ccco2)CC1	HTT cytoprotect 20µM (no result: KDM4E inh, FBPA coupling cs, TexasRed fluor, TRb-SRC2 inh, HTT aggregate)
NC1=C(O)C(=O)C(c2ccccc2)O1 (centres undefined)	KDM4E inh 16µM
COc1cc(CN(C(=O)c2ccccc2F)C2CCS(=O)(=O)C2)cc(OC)c1OC (centres undefined)	none (no result: KDM4E inh, FBPA coupling cs, HTT cytoprotect, HTT aggregate)
CCCCOC(=O)/C(C#N)=C/c1ccc(-c2ccc(Br)cc2)o1	none (no result: KDM4E inh, FBPA coupling cs, HTT cytoprotect, HTT aggregate)
O=C(Cc1cccs1)Nc1nc2c(s1)CCCC2	HTT aggregate 3.2µM
COc1ccc(C2CC(=O)c3cc(-c4nc(-c5cccc([N+](=O)[O-])c5)cs4)c(=O)n(-c4ccccc4C)c3C2)cc1 (centres undefined)	TexasRed fluor 89µM[quencher] (no result: KDM4E inh, FBPA coupling cs, HTT cytoprotect, HTT aggregate)
CC(OC(=O)C1CC1)C(=O)Nc1ccc([N+](=O)[O-])cc1Cl (centres undefined)	HTT cytoprotect 3.5µM
O=C1/C(=C/c2ccco2)SC(=S)N1C1CCS(=O)(=O)C1 (centres undefined)	FBPA coupling cs -45, HTT aggregate 4.5µM
COc1ccc2cc3c(N)nn(C(=O)Cc4ccccc4OC)c3nc2c1	HTT aggregate 4.5µM
O=C1/C(=C\c2ccco2)SC(=S)N1C1CCS(=O)(=O)C1 (centres undefined)	KDM4E inh 28µM
COc1ccc(-c2cnnc(N/N=C/c3ccc(O)c(O)c3)n2)cc1	KDM4E inh 25µM, HTT aggregate 11µM
COc1ccc(Nc2nc(N3CCCCC3)c3ccccc3n2)cc1	HTT aggregate 18µM
CC(C)C(=O)N1CCN(c2ccc(NC(=O)c3ccco3)cc2Cl)CC1	none (no result: KDM4E inh, TexasRed fluor, TRb-SRC2 inh, HTT cytoprotect, HTT aggregate)
